Results filed as inconclusive are left out. Calls of active or inactive are those of the source. Calls follow the shape of the dose curve; as a rule, active = well fitted inhibition curve with a large enough effect; inconclusive = small, poorly fitted or top-dose-only effect; inactive = no such curve, though single readings can be large or run the other way.
Target: Rap guanine nucleotide exchange factor 3 (Homo sapiens) (UniProt O95398)
Assay: Counterscreen qHTS for antagonist of cAMP-regulated guanine nucleotide exchange factor 3 (EPAC1) (AID 1645888); also: % of control where 0% means no effect
Conditions: Rap1B-BODIPY-GDP nucleotide exchange, fluorescence; series mostly up to 154 µM
Source text: Assay Provider (PI): Xiaodong Cheng Ph.D. The University of Texas Medical Branch, […], TX MLPCN Grant: NS066510 In multi-cellular eukaryotic organisms, the effects of cAMP are transduced by two ubiquitously-expressed intracellular cAMP receptors, the classic protein kinase A/cAMP-dependent protein kinase (PKA/cAPK) and the more recently discovered exchange protein directly activated by cAMP/cAMP-regulated guanine nucleotide exchange factor (EPAC/cAMP-GEF). Both PKA and EPAC are ubiquitously expressed in all tissues, and an increase in intracellular cAMP levels will lead to the activation of both PKA and EPAC. Therefore, careful dissections of the individual role and relative contribution of EPAC and PKA within the overall cAMP signaling in various model systems are critical for further elucidating the mechanism of cAMP signaling. To date no EPAC-specific antagonists and agonist, as well as isoform-specific agonists have been reported, and developing EPAC-specific pharmacological probes to determine the physiological functions that EPAC play in the overall cAMP-mediated signaling remains a major challenge within the research field. Furthermore, identified regulators of EPAC may lead to new mechanism-based therapeutic strategies specifically targeting the EPAC / cAMP-signaling components as EPAC has been implicated to play important roles in major human pathological conditions such as diabetes, heart disease, and cancer. This qHTS will be used to screen the Molecular Libraries Small Molecule Repository (MLSMR) as a concentration-titration series using the NCGC unique quantitative screening (qHTS) platform to find activators for EPAC1. In addition, this assay will also be used as a counterscreen for the EPAC2 qHTS. This fluorescent based assay is developed and validated for EPAC1 that measures exchange using EPAC effector Rap1 complex with BODIPY-GDP, a GDP analog with a tethered fluorophores. Activators are identified by monitoring the change in fluorescence signal as the exchanged free BODIPY-GDP has a reduced fluorescence compared to Rap1-bound BODIPY-GDP. Increase in signal (activation) is the desired outcome for the EPAC1 agonist while no activity in this assay is desired for the EPAC2 agonist counterscreen. Reference: [1] de Rooij, J., Zwartkruis, F. J., Verheijen, M. H., Cool, R. H., Nijman, S. M., Wittinghofer, A., and Bos, J.L. (1998) Nature 396, 474-477. Kawasaki, H., Springett, G. M., Mochizuki, N., Toki, S., Nakaya, M., Matsuda, M., Housman, D. E., and Graybiel, A. M. (1998) Science 282, 2275-2279.
EPAC1 Counterscreen PROTOCOL TABLE SEQUENCE No. (e.g., 1, 2, 3, etc.); […] (e.g., Cells, Incubation, Reagent, etc.); VALUE and DESCRIPTION. 1. Reagent. 3 uL. [1x] 250 nM Rap1B-BODIPY-GDP, and 50 uM GDP. 2a. Compound. 23 nL. Control 6,572 uM cAMP (working concentration). 2b, 2c. Compound. 23 nL. Control activator and inhibitor; 234 - 30,000 uM cAMP and 16.4 - 10,000 uM. 2d. Compound. 46 nL. MLSMR follow-up library; 0.64 - 10,000 uM. 3. Time. 15 sec, 1000rpm. Centrifuge. 4. Time. 5 min. Incubation at room temperature. 5. Detector. Fluorescence. (Read 1), Ex/Em = 480 nm / 540 nm. 6. Time. 30 min. Incubation at room temperature. 7. Detector. Fluorescence. (Read 2), Ex/Em = 480 nm/ 540 nm. 8. Reagent. 1uL. Dispense either [4x] 10 uM cAMP or buffer. 9. Time. 15 sec, 1000 rpm. Centrifuge. 10. Time. 5 min. Incubation at room temperature. 11. Detector. Fluorescence. (Read 3), Ex/Em = 480 nm / 540 nm. 12. Time. 30 min. Incubation at room temperature. 13. Detector. Fluorescence. (Read 4), Ex/Em = 480 nm / 540 nm. NOTES (numbers refer to Sequence numbers above; values are from representative experiments) 1. Medium-binding black solid-bottom Greiner plates (789176-F). Dispense 3 uL of [1x] 250 nM Rap1B-BODIPY-GDP, and 50 uM GDP into columns 1 to 48. 2a. Control compound cAMP (6,572 uM, column 3, rows 1 to 32) single pin-transferred for a [final] of 50 uM. 2b. […]

Chain of Rap guanine nucleotide exchange factor 3 (Homo sapiens) (O95398 whole entry, looked up): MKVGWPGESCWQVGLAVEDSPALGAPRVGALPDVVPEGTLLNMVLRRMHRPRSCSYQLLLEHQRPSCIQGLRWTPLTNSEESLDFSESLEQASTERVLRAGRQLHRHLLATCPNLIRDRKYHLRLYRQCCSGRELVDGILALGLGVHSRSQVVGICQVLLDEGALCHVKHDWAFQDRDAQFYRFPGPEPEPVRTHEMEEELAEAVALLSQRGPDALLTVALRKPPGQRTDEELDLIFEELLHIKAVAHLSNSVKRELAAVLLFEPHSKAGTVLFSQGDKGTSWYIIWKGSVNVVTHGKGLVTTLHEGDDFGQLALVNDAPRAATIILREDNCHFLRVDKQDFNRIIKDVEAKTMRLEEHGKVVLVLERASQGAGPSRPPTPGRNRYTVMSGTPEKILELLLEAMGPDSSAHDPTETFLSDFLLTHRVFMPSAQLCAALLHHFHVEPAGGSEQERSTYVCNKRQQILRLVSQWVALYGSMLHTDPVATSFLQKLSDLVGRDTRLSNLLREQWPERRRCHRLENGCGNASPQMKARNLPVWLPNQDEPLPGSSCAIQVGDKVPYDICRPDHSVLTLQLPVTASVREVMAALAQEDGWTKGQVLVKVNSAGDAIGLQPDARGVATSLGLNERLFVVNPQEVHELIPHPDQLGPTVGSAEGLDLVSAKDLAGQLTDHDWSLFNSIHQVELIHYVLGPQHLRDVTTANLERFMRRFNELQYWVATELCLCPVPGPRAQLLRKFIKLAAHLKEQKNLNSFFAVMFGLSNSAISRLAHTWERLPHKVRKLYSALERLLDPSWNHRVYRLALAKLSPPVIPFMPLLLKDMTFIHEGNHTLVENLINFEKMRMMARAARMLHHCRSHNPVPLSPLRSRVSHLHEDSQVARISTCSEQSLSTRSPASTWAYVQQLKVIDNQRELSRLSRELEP

SMILES	activity change, negative = inhibition	outcome
O=c1[nH]c(=S)n(-c2ccccc2F)c(O)c1C=Nc1ccc(N2CCOCC2)cc1	-4.47% [at 30.8 µM] (inactive)	
Cn1ncnc2c(=O)n(C)c(=O)nc1-2		inactive
O=C1NC(=O)N(Cc2ccco2)C(=O)/C1=C/c1cccn1CCOc1ccccc1Cl		inactive
FC(F)(F)c1cccc(C2NCc3ccccc3-n3cccc32)c1 (stereo not given)	-3.38% [at 30.8 µM] (inactive)	
Cc1cccc(-n2c(O)c(/C=C/C=Nc3ccccc3)c(=O)[nH]c2=O)c1		inactive
COc1ccc(C2C=C(C)Oc3c2c(=O)oc2ccccc32)cc1OC (stereo not given)		inactive
COc1ccc(N2C(=O)NC(=O)/C(=C/c3ccc([N+](=O)[O-])s3)C2=O)cc1		inactive
CC1=NCCc2c1[nH]c1cc(O)ccc21	251% [at 30.8 µM] (inactive)	
O=C1NC(=S)NC(=O)C1=Cc1cccn1-c1ccc(O)cc1	-4.08% [at 30.8 µM] (inactive)	
CC(C)CCn1c(=O)c(C(=O)Nc2ccccc2S(N)(=O)=O)c(O)c2ccccc21		inactive
Cc1ccc(-n2c(O)c(/C=C/C=Nc3ccccc3)c(=O)[nH]c2=O)cc1		inactive
Cc1cccc(CN2C(=O)CN=C(c3ccccc3)c3ccccc32)c1		inactive
CCCCNC(=O)c1c(N)n(CCCOC)c2nc3ccccc3nc12		inactive
COC(=O)c1cn(Cc2ccc(F)cc2)c2ccccc12		inactive
CCC(=NCCCO)c1c(O)n(-c2ccc(OC)cc2)c(=O)[nH]c1=O	-14.3% [at 30.8 µM] (inactive)	
CCOC(=O)[C@]12Cc3ccccc3[C@H]1N(C1CCCCC1)C(=O)c1cc(OC)ccc12		inactive
CCN(CC)c1ccc(N=Cc2c(O)n(CCc3ccc(OC)c(OC)c3)c(=O)[nH]c2=O)cc1	-17.1% [at 30.8 µM] (inactive)	
Cc1ccc(-n2c(O)c(C=NCc3ccco3)c(=O)[nH]c2=S)cc1C		inactive
O=c1[nH]c(O)c(C=Nc2ccccc2Sc2ccccc2)c(=O)[nH]1		inactive
COC(=O)C1=C(c2cc3ccccc3s2)C[C@@H]2CC[C@H]1N2C(=O)NC1CC1		inactive

SMILES	activity change, negative = inhibition	outcome
COC(=O)c1cn(C(=O)c2cccc3ccccc23)c2ccccc12		inactive
Cc1cc2ccccn2c1C(C[N+](=O)[O-])c1c(F)cccc1Cl (stereo not given)		inactive
O=c1[nH]c(=S)n(-c2ccc(Cl)cc2)c(O)c1C=Nc1ccc(N2CCOCC2)cc1		inactive
CN1CC[C@@]2(C)c3cc(O)ccc3N(C)[C@@H]12		inactive
CC(c1ccccc1)(c1ccccc1)c1ccncc1	-6.49% [at 30.8 µM] (inactive)	
Cc1ccc(N)c(C(=O)c2ccc(Br)cc2)c1		inactive
O=C1NC(=O)N(Cc2ccco2)C(=O)/C1=C\c1ccc(-c2ccc(F)cc2)o1	-21.9% [at 30.8 µM] (inactive)	
Cc1cc(/C=C2\C(=O)NC(=O)N(Cc3ccccc3Cl)C2=O)c(C)n1-c1ccc(C(=O)O)cc1	4.25% [at 30.8 µM] (inactive)	
CCCNC1=C(C)C(=O)C2=C(C1=O)C(COC(N)=O)[C@]1(OC)C3NC3CN21 (stereo not given in full)		inactive
NC(=O)c1ccc(N=Cc2c(O)n(Cc3ccco3)c(=O)[nH]c2=O)cc1		inactive
COP(=O)(/C=C(\Cl)c1ccccc1)/C=C(\Cl)c1ccccc1		inactive
CCN1C(=O)C(=C/C=C/c2ccco2)C(=O)N(CC)C1=S		inactive
O=C1NC(=O)N(Cc2ccccc2)C(=O)/C1=C\C=C\c1ccco1	-17.1% [at 30.8 µM] (inactive)	
Cn1cccc1/C=C1/C(=O)NC(=S)N(Cc2ccc(F)cc2)C1=O	-2.5% [at 30.8 µM] (inactive)	
COc1ccc(CN2C(=O)NC(=O)/C(=C/c3ccc([N+](=O)[O-])s3)C2=O)cc1		inactive
CCN(CC)c1ccc(N=Cc2c(O)n(-c3cc(OC)ccc3OC)c(=O)[nH]c2=O)cc1	-4.74% [at 30.8 µM] (inactive)	
CN1CCN2c3ccc(N)cc3CC3(C(=O)NC(=O)NC3=O)C2C1 (stereo not given)		inactive
COc1cccc(C(c2nnnn2C2CCCCC2)N2CCC3(CC2)C(=O)NCN3c2ccccc2)c1OC (stereo not given)		inactive
Nc1ccc2nonc2c1[N+](=O)[O-]		inactive
Cc1cc(OC(C)C(=O)N[C@H](C(=O)O)c2ccccc2)c2c3c(c(=O)oc2c1)CCC3 (stereo not given in full)		inactive

Reference: PubChem BioAssay (NCATS)
